# Measurements: PubChem BioAssay (NCATS)
# Results filed as inconclusive are left out. Entries that show only a call come without a potency. A number with no mark means an inactive call. Activity calls are given as the source filed them. Calls come from the whole dose curve; as a rule, active = well fitted inhibition curve with a large enough effect; inconclusive = small, poorly fitted or top-dose-only effect; inactive = flat fitted curve, though single readings scatter.
# Assay: Primary qHTS for inhibitors of nuclear receptor binding SET domain protein 2 (NSD2) in an isogenic RCH-ACV NSD2 p.E1099K mutant (9B) (AID 1645876); note: nearly all actives have a fitted effect of over 70% in size
# Conditions: RCH-ACV (leukaemia line) NSD2 E1099K (9B) viability, CellTiter-Glo, 72 h; series mostly up to 44.9 µM
SMILES,Potency,"activity change, negative = viability loss"
CC(C)=CCC[C@@](C)(O)[C@H]1CC[C@]2(C)[C@@H]1[C@H](O)CC1[C@@]3(C)CC[C@H](O[C@@H]4O[C@H](CO)[C@@H](O)[C@H](O)[C@H]4O[C@@H]4O[C@H](CO)[C@@H](O)[C@H](O)[C@H]4O)C(C)(C)[C@@H]3CC[C@]12C (some centres not stated),inactive,–
COC(=O)C1=COC(OC2OC(CO)C(O)C(O)C2O)C2C(COC(=O)/C=C/c3ccc(O)cc3)C(O)C(O)C12 (configuration not stated),inactive,–
COC(=O)C(CC1(O)c2ccccc2N2C(=O)C(C)(C)N(O)C21)n1cnc2ccccc2c1=O (configuration not stated),inactive,–
COc1c(-c2ccc(O)cc2)cc(OC)c2c1oc1cc(O)c(OC3OC(CO)C(O)C3O)cc12 (configuration not stated),inactive,–
C=C1CC[C@@]2(OC1)O[C@H]1CC3C4CC=C5C[C@@H](O[C@@H]6O[C@@H](C)[C@H](O)[C@@H](O)[C@H]6O)C[C@@H](O[C@@H]6O[C@H](C)[C@H](O)[C@H](O)[C@H]6O[C@@H]6O[C@@H](C)[C@H](O)[C@@H](O)[C@H]6O)[C@]5(C)C4CC[C@]3(C)[C@H]1[C@@H]2C (some centres not stated),–,-22.3% [at 9.23 µM]
CCC(C)C(=O)O[C@H]1[C@@H](O[C@H]2O[C@H](CO)[C@@H](O)[C@H](O)[C@H]2O)O[C@H](CO)[C@@H](O)[C@@H]1O (some centres not stated),inactive,–
CC(CC(C)O[C@@H]1O[C@H](CO)[C@@H](O)[C@H](O)[C@H]1O)OC(=O)/C=C/c1ccc(O)cc1 (some centres not stated),inactive,–
